Measurements reported in PubChem BioAssay (NCI).
“And” between values parts separate entries of the source, which are not always exact repeats. Identical values can stand only once. About 79,000 compounds went through this panel and 15% of them were active in at least one assay; those are over-represented in the sample as a whole. Rule as the data show it: active = growth inhibition above about 70%; inactive = the rest.

How the values were obtained:
[1] = NCI Yeast Anticancer Drug Screen. Data for the rad50 strain (AID 155);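 also: 0% = growth of vehicle-only cultures of the same strain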; conditions: S. cerevisiae rad50 strain growth inhibition; at 50.0 µM; stronger effect = higher value
Outline: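 Growth of the mutant yeast was measured after compound exposure and referenced to vehicle-treated cultures.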

[2] = NCI Yeast Anticancer Drug Screen. Data for the mec2-1 strain (AID 157); conditions: S. cerevisiae mec2-1 strain, at 50.0 µM, stronger effect = higher value
Outline: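 Compounds were applied to mec2-1 yeast cells. Their growth was then compared with that of vehicle-treated cultures to give growth inhibition.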

[3] = NCI Yeast Anticancer Drug Screen. Data for the sgs1 mgt1 strain (AID 161);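 also: 0% = growth of cultures given vehicle only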; conditions: S. cerevisiae sgs1 mgt1 strain, at 50.0 µM, stronger effect = higher value
Outline: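 Percent growth inhibition was derived by comparing compound-exposed mutant yeast with vehicle-exposed cultures. The strain carries alterations in DNA damage repair.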

[4] = NCI Yeast Anticancer Drug Screen. Data for the cln2 rad14 strain (AID 165);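 also: 0% = growth equal to vehicle treated cultures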; conditions: S. cerevisiae cln2 rad14 strain, at 50.0 µM, stronger effect = higher value
Outline: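 Strain: cln2 rad14 yeast, altered in cell cycle control and DNA damage repair. Read-out: growth inhibition vs vehicle.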

[5] = NCI Yeast Anticancer Drug Screen. Data for the bub3 strain (AID 167); conditions: S. cerevisiae bub3 mutant strain, at 50.0 µM, stronger effect = higher value
Outline: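 Whole-cell yeast assay. The mutant strain was incubated with compounds, and growth inhibition was determined by comparison with vehicle-treated cells.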

[6] = NCI Yeast Anticancer Drug Screen. Data for the mlh1 rad18 strain (AID 175); conditions: S. cerevisiae mlh1 rad18 strain growth inhibition; at 50.0 µM; stronger effect = higher value
Outline: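 A repair-deficient yeast strain is exposed to test compound, and growth is scored relative to vehicle-treated controls.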

Measured: growth inhibition

O=Nc1ccc(NO)cc1
inactive: [1] 29.9% and 34% | [2] 32.7% and 7.45% | [3] 33.5% and 20.3% | [4] -25.2% and 22.3% | [5] 3.2% and 47.5% | [6] 3.35% and 31.6%

CC(C)c1ccc(C(=O)O)cc1
inactive: [1] 11.3% and 24% | [2] -9.2% and 12.3% | [3] 9.55% and 13.2% | [4] -8.2% and 5.9% | [5] -9% and 5.1% | [6] 20.1% and 22.2%

COC1OC2COC(C)(C)OC2C1NS(=O)(=O)Cc1ccccc1 (stereo unspecified)
inactive: [1] 2.8% and 0.75% | [2] -6.85% and -9.65% | [3] -2.1% and -4.05% | [4] -32.6% and -34.1% | [5] -3.45% and -11.8% | [6] -14.1% and -6.35%

C/C(=N\NS(C)(=O)=O)C(C)(C)C
inactive: [1] -5.05% and 16.1% | [2] -0.2% and 11.1% | [3] 2.35% and 21.3% | [4] -5.35% and 6.5% | [5] -35.5% and -20.8% | [6] -13% and 17.8%

Cc1cc(=O)[nH]c2ccc(Cc3ccccc3)cc12
inactive: [1] -1.2% and 28.1% | [2] 10.4% and 5.75% | [3] -7.75% and 17.6% | [4] -26.2% and 6% | [5] -4.6% and -2.65% | [6] 16.9% and 21.9%

COCC1OC(OC)C(OC)C(OC)C1OC (stereo unspecified)
inactive: [1] -4.45% and 3.1% | [2] -13% and -0.5% | [3] 8.35% and -0.1% | [4] -49.7% and 1.25% | [5] -21.1% and 1.3% | [6] -4.8% and -4.25%

Cc1ccc2c(c1)P(=O)(O)c1cc(C)ccc1S2(=O)=O
inactive: [1] -0.75% and 4.5% | [2] 11.2% and -2.65% | [3] 6.75% and -4.1% | [4] -1.1% and -1.2% | [5] 0.45% and -9.3% | [6] -1.1% and -0.2%

O=C(O)c1cc([N+](=O)[O-])ccc1Nc1ccccc1
inactive: [1] 10.8% and -9.95% | [2] 0.2% and -12.4% | [3] -7.05% and -3.35% | [4] 31.6% and -28.6% | [5] 18.6% and -3.55% | [6] 18.1% and -6.2%

O=C1C2C3C=CC(C3)C2C(=O)N1O (stereo unspecified)
inactive: [1] 18.1% and 24.3% | [2] -7.6% and -8.3% | [3] 7.1% and 11.2% | [4] 10% and 10.6% | [5] 25.1% and 3.05% | [6] 11.4% and 18.5%

CC(=O)c1c(-c2cccc3ccccc23)c(C#N)c(=S)n(C2OC(CO)C(O)C(O)C2O)c1C (stereo unspecified)
inactive: [1] -18.7% and 15.5% | [2] 12.1% and 15% | [3] 2.25% and 32% | [4] 12.3% and 28.2% | [5] 21.1% and 32.1% | [6] 1.55% and 44.9%

Cc1ccc(C2SCC(=O)N2CCN2C(=O)CSC2c2ccc(C)o2)o1 (stereo unspecified)
inactive: [1] 7.1% and 5.95% | [2] 16.1% and 8.45% | [3] -2.45% and 17.6% | [4] 3.15% and -0.1% | [5] -1.45% and -3.45% | [6] 13.2% and -12.4%

O=C1CC(=P(c2ccccc2)(c2ccccc2)c2ccccc2)C(=O)N1c1ccccc1
inactive: [1] -24.2% and 22.2% | [2] -15.6% and -12% | [3] -7.95% and 42.8% | [4] 5.05% and 33.2% | [5] -9.45% and 10.2% | [6] -12.8% and 21.6%

Cc1cn(C2CC(CCCO)C(CO)O2)c(=O)[nH]c1=O (stereo unspecified)
inactive: [1] -6.5% and -9.9% | [2] -7% and -5.25% | [3] 6.7% and 2.7% | [4] -2.8% and 16.1% | [5] 2.3% and 0.3% | [6] 5.35% and 0.6%

C1CCC(N2CN(C3CCCCC3)C2)CC1
inactive: [1] 7.7% and 0.05% | [2] -11.9% and 0.5% | [3] -17.1% and -8.8% | [4] -14.5% and 10.3% | [5] -8.85% and -19.4% | [6] -31.8% and 18%

CC(=O)N1CCN(C(C)=O)C2C1N(C(C)=O)CCN2C(C)=O (stereo unspecified)
inactive: [1] -11.7% and 11.8% | [2] -18.9% and -10.6% | [3] -24.6% and 11.8% | [4] -20.1% and 27% | [5] -19.6% and 19.8% | [6] -17.1% and 35.9%

Cc1ccc(S(=O)(=O)NN=C2C(C)(C)CC2(C)C)cc1
inactive: [1] -21.9% and 21.2% | [2] 1.15% and -11.8% | [3] 8.55% and 6.6% | [4] 13.9% and -23.5% | [5] 6.15% and -2.85% | [6] -24.8% and 3.65%

O=C(Oc1ccc(Cl)cc1Cl)Oc1ccc(Cl)cc1Cl
inactive: [1] -16.8% and -3.1% | [2] 11.6% and 10% | [3] -0.9% and -13.1% | [4] -13.1% and -15.7% | [5] 14.2% and 14.9% | [6] -14.5% and 20.6%

CCOC(=O)C1CN(C)CC(c2ccccc2)C1=O (stereo unspecified)
inactive: [1] 12.3% and -8.7% | [2] 14.9% and 1% | [3] 16.1% and -3.5% | [4] -10.4% and -25.1% | [5] 9.25% and -4.45% | [6] 11.1% and 5.6%

CC(C)(CO)C(O)C(=O)NCCS(=O)(=O)O (stereo unspecified)
inactive: [1] -6.8% and -16.3% | [2] -4.35% and -1.8% | [3] 15.2% and 3.4% | [4] -14% and -11.9% | [5] 9.05% and 21.9% | [6] -3.1% and -27.3%

OC1Cc2ccccc2CC1O (stereo unspecified)
inactive: [1] -20.1% and -35.1% | [2] -41.4% and -39.9% | [3] -36.5% and -12.3% | [4] -19.6% and -1.5% | [5] -26.1% and -8.8% | [6] -5.8% and -14.7%

COc1ccc(-c2nc(SC3OC(COC(C)=O)C(OC(C)=O)C(OC(C)=O)C3OC(C)=O)n(C3OC(COC(C)=O)C(OC(C)=O)C(OC(C)=O)C3OC(C)=O)c(=O)c2C#N)cc1 (stereo unspecified)
inactive: [1] 11.2% and -3.9% | [2] 8.85% and -1% | [3] 22.4% and 18.1% | [4] -6.15% and -19.5% | [5] 3.35% and 14.9% | [6] -12.7% and -3.55%
